{"source": "the supplement of paper PMC10941209", "note": "Values without a mark were called inactive.", "data": [{"system": "Toxoplasma gondii RH 2F1 tachyzoites (intracellular in HFF)", "assay": "parasite survival relative to DMSO control; higher = less antiparasitic activity, active = 20 or less", "settings": "1 µM; 72 h", "procedure,_shortened": "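Compound at 1 μM was applied for 72 h at 37°C in 5% CO2 to HFF cells in 96-well plates (5 × 10^3 cells/well) that had been infected for 3 h in D2 medium with 5 × 10^3 Toxoplasma gondii RH-2F1 tachyzoites carrying β-galactosidase. The readout was absorbance at 570 nm, 30 min after CPRG addition. Survival is reported as a percentage of the signal from infected wells given DMSO, based on at least 2 biological replicates.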", "values": [{"smiles": "O=C1c2cccc3cccc(c23)C(=O)N1CC1CO1", "note": "(stereo not given)", "parasite survival": "51.9%"}, {"smiles": "CCn1cc(C(=O)O)c(=O)c2cc(F)c(N3CCNC(C)C3)c(F)c21", "note": "(stereo not given)", "parasite survival": "76%"}, {"smiles": "CCc1ccccc1OCCN1CCCCCC1", "parasite survival": "47.2%"}, {"smiles": "C[C@H]1CC[C@]2(NC1)O[C@H]1C[C@H]3[C@@H]4CC[C@H]5C[C@@H](O)CC[C@]5(C)[C@H]4CC[C@]3(C)[C@H]1[C@@H]2C", "parasite survival": "41.1%"}, {"smiles": "O=C(O)c1ccc(-c2ccc(O[C@H]3O[C@H](CO)[C@@H](O)[C@H](O)[C@@H]3O)cc2)cc1", "parasite survival": "46.4%"}, {"smiles": "CCOC(=O)N[C@@H]1CC[C@@H]2[C@@H](C1)C[C@H]1C(=O)O[C@H](C)[C@H]1[C@H]2/C=C/c1ccc(-c2cccc(F)c2)cn1", "parasite survival": "23%"}, {"smiles": "NNC(=O)c1ccncc1", "parasite survival": "63.2%"}, {"smiles": "CCN1CCN(Cc2nc3ccc([N+](=O)[O-])cc3c(=O)n2-c2ccccc2F)CC1", "parasite survival": "59.6%"}, {"smiles": "Cc1cc(Nc2ccc(F)cc2)nc(SCc2nc3ccccc3[nH]2)n1", "parasite survival": "42.4%"}, {"smiles": "NC(=O)c1cnc2ccc(S(=O)(=O)c3ccccc3)cc2c1Nc1ccc(O)cc1", "parasite survival": "43%"}, {"smiles": "C=C(C)n1c(=O)n(Cc2ccccc2C)c2ccccc21", "parasite survival": "44.5%"}, {"smiles": "O=C(Nc1ccc(Cl)c(C(F)(F)F)c1)C(CCCl)C(=O)Nc1ccc(Cl)c(C(F)(F)F)c1", "parasite survival": "15.6% (active)"}, {"smiles": "O=C(Nc1ccc(F)cc1)c1nn(-c2ccccc2)c(=O)cc1Cl", "parasite survival": "42.6%"}, {"smiles": "Cc1cc(-c2ccccc2)c(C(=O)C(=O)Nc2ccc(N3CCN(c4ncc(F)cn4)CC3)cc2)n1C", "parasite survival": "9.71% (active)"}, {"smiles": "O=C(CP(=O)(O)O)NCCc1cccc(Oc2ccccc2)c1", "parasite survival": "40.8%"}, {"smiles": "NC1(C(=O)O)CCP(=O)(O)CC1", "note": "(stereo not given)", "parasite survival": "77.4%"}, {"smiles": "CC1CCc2c(N3CCC(O)CC3)c(F)cc3c(=O)c(C(=O)O)cn1c23", "note": "(stereo not given)", "parasite survival": "51%"}, {"smiles": "O=C(NO)C1(CS(=O)(=O)c2ccc(Oc3ccc(Cl)cc3)cc2)CCOCC1", "parasite survival": "66%"}, {"smiles": "N#CCN1C(=O)COc2cc(F)c(N3C(=O)c4ccccc4C3=O)cc21", "parasite survival": "67.4%"}, {"smiles": "Nc1nc2c(ncn2/C=C2/CC2(CO)CO)c(=O)[nH]1", "parasite survival": "84.8%"}, {"smiles": "O=C(O)COc1cccc2c1CC[C@](O)(COC(=O)N(c1ccccc1)c1ccccc1)C2", "parasite survival": "76.3%"}, {"smiles": "NC(=O)C(c1ccccc1)(c1ccccc1)[C@H]1CCCN(CCc2ccc3c(c2)CCO3)C1", "parasite survival": "67%"}, {"smiles": "O=C(O)c1cc(-c2ccccc2)nc2ccccc12", "parasite survival": "67.9%"}, {"smiles": "C[C@H]1COc2c(N3CCN(C)CC3)c(F)cc3c(=O)c(C(=O)O)cn1c23", "parasite survival": "51.4%"}, {"smiles": "CC(C)(C)c1ccc(OCCn2nc(C(=O)O)c3ccccc3c2=O)cc1", "parasite survival": "45.3%"}, {"smiles": "Cc1c(F)cccc1NC(=O)Nc1ccc(Cl)c(S(=O)(=O)[C@H]2CCCNC2)c1O", "parasite survival": "73.2%"}, {"smiles": "Cc1nc(-c2ccc(C3N(C)c4ccc(F)cc4C(=O)N3c3ccccc3)s2)cs1", "note": "(stereo not given)", "parasite survival": "59.2%"}, {"smiles": "CCCCN1C[C@H](O)[C@@H](O)[C@H](O)[C@H]1CO", "parasite survival": "61.5%"}, {"smiles": "O=C1NC(=O)C(Br)=C1Br", "parasite survival": "35.2%"}, {"smiles": "Cc1cc(C2CCCCC2)n(O)c(=O)c1", "parasite survival": "15.8% (active)"}, {"smiles": "CC(C)(C)c1ccc(C(Cn2cccc(C(F)(F)F)c2=O)NC2Cc3ccccc3C2)cc1", "note": "(stereo not given)", "parasite survival": "51.5%"}, {"smiles": "COc1ccc2c(c1OC)C(=O)OC2C1c2c(cc3c(c2OC)OCO3)CCN1C", "note": "(stereo not given)", "parasite survival": "68.3%"}, {"smiles": "C=C(C)[C@@H]1CC[C@]2(C(=O)O)CC[C@]3(C)[C@H](CC[C@@H]4[C@@]5(C)CC[C@H](O)C(C)(C)[C@@H]5CC[C@]43C)[C@@H]12", "parasite survival": "46.6%"}, {"smiles": "CCC[C@@H]1C[C@@H](C(=O)N[C@@H]([C@H]2O[C@H](SC)[C@H](O)[C@@H](O)[C@H]2O)[C@H](C)Cl)N(C)C1", "parasite survival": "16.1% (active)"}, {"smiles": "COC(=O)Nc1nc2ccccc2[nH]1", "parasite survival": "53%"}, {"smiles": "O=C(Nc1ccc(N2CCN(C(=O)c3ccccc3)CC2)cc1)c1ccc2c(c1)OCO2", "parasite survival": "46.9%"}, {"smiles": "CC(C)Cn1c(=O)n(C)c(=O)c2c(-c3cncn3C)n(Cc3cccc4ccccc34)nc21", "parasite survival": "68.5%"}, {"smiles": "Cc1ccc(Oc2ccccc2-c2csc(N=C3NCCCN3)n2)c(C)c1", "parasite survival": "30.1%"}, {"smiles": "COc1ccc(NC(=O)c2cc3ccccn3n2)cc1", "parasite survival": "44.5%"}, {"smiles": "COc1cc(NCc2ccc3nc(N)nc(N)c3c2C)cc(OC)c1OC", "parasite survival": "3.86% (active)"}]}]}
